In PubChem BioAssay (EPA / NIEHS):
Records with an inconclusive call do not appear. Calls of active or inactive are those of the source. The calls were made as follows: active = hit-call score of the fitted dose curve at least 0.9, where 1 is the maximum; inconclusive = response in the unintended direction; inactive = score below 0.9.

Test: Tanguay_ZF_120hpf_TRUN_legacy: (Legacy) Oregon State University Tanguay Lab 120 Hour Post-fertilization zebrafish Assay for Truncated Body (AID 2283655)
Procedure: Tanguay_ZF_120hpf_legacy is a whole embryo, multiplexed endpoint assay using zebrafish larvae exposed for 120 hours post fertilization on a 96-well plate.Tanguay_ZF_120hpf_TRUN_legacy is one of one assay component(s) measured or calculated from the Tanguay_ZF_120hpf_legacy assay. It is designed to make measurements of zebrafish development as detected with brightfield microscopy of developing zebrafish embryos.Data from the assay component Tanguay_ZF_120hpf_TRUN_legacy was analyzed into 1 assay endpoints. This assay endpoint, Tanguay_ZF_120hpf_TRUN_legacy, was analyzed in the positive analysis fitting direction relative to DMSO as the negative control and baseline of activity. Using a type of morphology reporter, gain-of-signal activity can be used to understand changes in developmentals as they relate to the whole embryo. To generalize the intended target to other relatable targets, this assay endpoint is annotated to the zebrafish development intended target family, where the subfamily is embryonic morphogenesis.
Zebrafish husbandry: Tropical 5D wild-type adult zebrafish were housed in at an approximate density of 1000 per 100 gallon tank at the Sinnhuber Aquatic Research Laboratory, Oregon State University, Corvallis, OR. Each tank was kept at standard laboratory conditions of 28C on a 14-h light/10-h dark photoperiod in fish water consisting of reverse osmosis water supplemented with a commercially available salt (Instant Ocean). Spawning funnels were placed into the tanks the night prior, and embryos were collected and staged. To increase bioavailability, the chorion was enzymatically removed using pronase (63.6mg/ml, >/= 3.5U/mg, Sigma-Aldrich: P5147) at 4 hours post fertilization (hpf) using a custom automated dechorionator.Chemical exposures: Six hpf dechorionated embryos were placed 1 embryo per well in a 96-well plate prefilled with 90 ul of EM using automated embryo placement systems (AEPS). Ten microliters of each row of dilution plate 2 was added to 2 exposure plates. The final DMSO concentration used was 0.64% (vol/vol). Thirty-two embryos were also exposed to 5uM trimethyltin chloride (positive control). Plates were sealed to prevent evaporation and foil covered to reduce light exposure and kept in a 28C incubator. Embryos were statically exposed until 120 hpf. At 24 hpf, embryos were assessed for photomotor response using a custom photomotor response analysis tool (PRAT) and for developmental toxicity endpoints (MO24: mortality at 24 hpf, DP: developmental progression, SM: spontaneous movement, and NC: notochord distortion). At 120 hpf, locomotor activity was measured using Viewpoint Zebralab and assessed for 18 endpoints. Zebrafish acquisition and analysis program (ZAAP), a custom program designed to inventory, acquire, and manage zebrafish data, was used to collect developmental endpoints as either present or absent (i.e., binary responses were recorded). If mortality occurred for an embryo (at either 24 or 120 hpf), the non-mortality endpoints were not measured.

| SMILES | outcome | AC50 |
| --- | --- | --- |
| Cn1c(=O)c2c(ncn2C)n(C)c1=O | inactive | – |
| NC(=O)NO | inactive | – |
| COc1ccc(/C=C/S(=O)(=O)NC(=O)c2ccc(C)cc2Cl)cc1 | inactive | – |
| O=P(OC(CCl)CCl)(OC(CCl)CCl)OC(CCl)CCl | – | 36.2 µM (active) |
| O=C1CCC(N2C(=O)c3ccccc3C2=O)C(=O)N1 (stereo not given) | inactive | – |
| Cn1c(=O)cc(Oc2ccc(F)cc2F)c2cnc(NCC(C)(C)O)nc21 | inactive | – |
| CCn1nc(Cc2ccccc2)cc1C1CCN(C[C@H]2C[C@H](N(C)[C@@H](C(=O)O)C(C)C)C[C@@H]2c2cccc(F)c2)CC1 | inactive | – |
| CC(C)=CCC/C(C)=C\CO | inactive | – |
| COCCOc1cc2cc(C(=O)NC3CCN(C(C)C)CC3)n(CC(=O)Nc3ccc(Cl)cn3)c2cn1 | inactive | – |
| CCOc1cccc(-n2cc(C(=O)N3CCN(c4cc(C(=O)O)c5ccccc5c4)CC3)nc2-c2ccc(C)cc2)c1 | inactive | – |
| Nc1ccc(Nc2ccccc2)cc1 | – | 40.8 µM (active) |
| Fc1ccccc1[C@@H](F)COC1CCC(Nc2ncnc3[nH]ncc23)CC1 (stereo not given in full) | inactive | – |
| CN(C)c1ccc(Cc2ccc(N(C)C)cc2)cc1 | inactive | – |
| CCCCCCc1ccc(O)cc1O | inactive | – |
| CCCC(=O)OCC | inactive | – |
| CCOC(=O)COc1ccc2c(c1)CC(NCC(O)c1cccc(Cl)c1)CC2 (stereo not given) | inactive | – |
| CC(C)CCO | inactive | – |
| Cc1ccc(O)cc1 | inactive | – |
| COCCOCCOCCOC | inactive | – |
| Cn1cnc([N+](=O)[O-])c1Sc1ncnc2nc[nH]c12 | inactive | – |

| SMILES | outcome | AC50 |
| --- | --- | --- |
| CC(C)=CCCC(C)CCO (stereo not given) | inactive | – |
| COc1ccc(-n2nc(C(F)F)cc2-c2ccc(S(C)=O)cc2)cc1 (stereo not given) | inactive | – |
| CC[C@H]1OC(=O)[C@H](C)[C@@H](O[C@H]2C[C@@](C)(OC)[C@@H](O)[C@H](C)O2)[C@H](C)[C@@H](O[C@@H]2O[C@H](C)C[C@H](N(C)C)[C@H]2O)[C@](C)(O)C[C@@H](C)C(=O)[C@H](C)[C@@H](O)[C@]1(C)O | inactive | – |
| COc1ccc2sc(C(=O)Nc3nnn[nH]3)c(OC(C)C)c2c1 | inactive | – |
| Cc1ccc(C)c(O)c1 | inactive | – |
| COc1cccc(-c2ccc(/C=C\CN3CCCCCC3)cc2Cl)c1 | inactive | – |
| CC(C)CCCCCCOC(=O)c1ccc(C(=O)OCCCCCCC(C)C)c(C(=O)OCCCCCCC(C)C)c1 | inactive | – |
| Cc1c(-c2cccnc2)c2ccccc2n1CCCCC(=O)O | inactive | – |
| O=C(O)CC(O)C(=O)O (stereo not given) | inactive | – |
| CC(=O)c1ccc2c(c1)[C@H](NC(=O)c1ccc(F)cc1)[C@@H](O)C(C)(C)O2 | inactive | – |
| O=C(CCCCCCCCc1cccnc1)N1CCC(C=C(c2ccccc2)c2ccccc2)CC1 | inactive | – |
| CC/C(=C\C(=N/O)C(N)=O)C(C)[N+](=O)[O-] (stereo not given) | inactive | – |
| CC(=O)OCCC(C)C | inactive | – |
| CCCCCCCCCCCCc1ccccc1 | inactive | – |
| COC(=O)CC(=O)OC | inactive | – |
| C=CCCCCCCCCC(=O)O | inactive | – |
| CCC(C)(C)C(=O)O[C@H]1C[C@@H](C)C=C2C=C[C@H](C)[C@H](CC[C@@H]3C[C@@H](O)CC(=O)O3)[C@H]21 | inactive | – |
| CC(O)CN(CCN(CC(C)O)CC(C)O)CC(C)O (stereo not given) | inactive | – |
| Clc1nc(Cl)c(Cl)c(Cl)c1Cl | inactive | – |
| CCCCC(CC)COC(=O)CCCCCCCCC(=O)OCC(CC)CCCC (stereo not given) | inactive | – |
